VLA-4 inh: inhibition in a human VLA-4 binding assay; P13612; VLA-4 expressing cells, ligand binding flow cytometry; inhibition, % (about 7 µM as worked out from the volumes in the protocol); 330,000 tested, 0.2% active; in the data active means inhibition above about 50%
MIN6 prolif-1: induces beta-cell replication in MIN6 cells; MIN6 cells proliferation, ATPlite luminescence, 48 h; cells starved in 0.2% serum; 100% = growth in 10% serum; proliferation, % at 10 µM; 330,000 tested, 0.29% active; AID 2380;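 active means compounds whose signal lies at least 3.5 SD above the mean of all wells on their plate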;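 further: 0% = DMSO-treated cells in low-serum medium and 100% = 10% serum control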
A3G deaminase: APOBEC3G (human) deaminase inhibition; recombinant A3G, ssDNA deamination FAM/TAMRA fluorescence; inhibition, % at 20 µM; 330,000 tested, 0.28% active;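 active means inhibition of at least 40% at 20 µM, with no more than 30% in the related APOBEC3A deaminase screen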;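 further: plate controls were DMSO wells with A3G for no effect and wells lacking A3G enzyme for full effect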
APOBEC3A inh: human APOBEC3A DNA deaminase inhibition; P31941; recombinant A3A, FAM/TAMRA ssDNA deamination fluorescence; inhibition, % at 20 µM; 330,000 tested, 0.41% active; AID 493011;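 active means at least 40% inhibition at 20 µM here, with at most 30% in a related deaminase screen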;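 further: plate controls were A3A with DMSO for no effect and wells lacking A3A enzyme for full effect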
CendR NRP1 mod: alters CendR peptide binding to human NRP-1; FAM-RPARPAR peptide binding to NRP-1, fluorescence polarization; inhibition, % at 25 µM; 360,000 tested, 0.85% active; AID 602438;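 active means inhibition or corrected inhibition above about 18%, plus a signal ratio from 0.5 to 1.5, limit read from the data, passing the limit was not always enough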
MIN6 prolif-2: MIN6 beta-cell replication induction, confirmed; shares compounds with MIN6 prolif-1; MIN6 beta-cell proliferation, ATPlite luminescence, 48 h; cells kept in 0.2% serum; scaled between 0.2% and 10% serum; proliferation increase, % at 50 µM; 920 tested, under 10 active; AID 463095;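 active means proliferation increase above 40% at any of the four tested concentrations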
* = called active by the depositor; nt = no result shown. Only some compounds are listed: those with a hit (about 1.8% of all), similar ones and a draw of the others.

SMILES	VLA-4 inh	MIN6 prolif-1	A3G deaminase	APOBEC3A inh	CendR NRP1 mod	MIN6 prolif-2
COc1ccccc1CCC(=O)Nc1ccc(S(=O)(=O)Nc2nccs2)cc1	-7	13*	-6	-3	4	1
Cc1cccc2sc(NC(=O)CN3C(=O)NC4(CCCC4)C3=O)nc12	10	-3	-5	-4	4	nt
Cc1ccc(S(=O)(=O)c2ncccc2[N+](=O)[O-])cc1	16	-5	-8	-5	-2	nt
O=C(CN(Cc1ccccc1)C(=O)c1ccco1)NCc1ccc(F)cc1	11	-1	1	0	-1	nt
COc1ccc(N2CCN(C(=O)CN(C)S(=O)(=O)c3ccc4c(c3)c(=O)n(C)c(=O)n4C)CC2)cc1	2	-1	-12	7	8	nt
Cc1ccc(C(=O)N2CCN(C/C=C/c3ccccc3)CC2)cc1S(=O)(=O)N1CCOCC1	nt	nt	nt	nt	-4	nt
CC1(c2ccccc2)NC(=O)N(N)C1=O (centres undefined)	1	2	-3	2	-10	nt
C[C@@H]1COc2cc(N(C)CCO)ccc2S(=O)(=O)N1	nt	nt	nt	nt	3	nt
C=CCN1CN(S(=O)(=O)c2cccc(Cl)c2)c2nc3ccccc3nc21	-29	1	4	-1	-7	nt
O=S(=O)(c1ccc(Oc2ccc(F)c(Cl)c2)nc1)N1CCOCC1	-15	13*	-3	1	9	-2
COc1ccccc1C(=O)Nc1sc(C(=O)N2CCCC2)c(C)c1C#N	7	8.8*	-2	-4	-2	10
FC(F)(F)c1nc2nncn2c2c1CCCCC2	4	7.4*	0	0	7	-3
COc1ccc(-c2nnc(SCC(=O)N3CCOCC3)o2)cc1OC	-7	8.5*	-3	-2	-5	2
Cc1c([N+](=O)[O-])c2ccc(O)cc2n1-c1ccccc1	-2	15*	-2	-2	15	8
Cc1cc(C)n(CC(=O)NCc2ccccc2)c(=O)c1C#N	7	6.0*	-8	0	4	0
CN(C)C(/C=C/Nc1cccc([N+](=O)[O-])c1)=C(C#N)C#N	-7	8.1*	-6	-3	7	1
CCCCc1n[nH]c2c1/C(=N/OCC)CC(C)(C)C2	6	9.1*	-1	2	-4	-6
COc1ccccc1Cc1nnc(NC(=O)C2CCN(C(=O)c3ccco3)CC2)s1	-11	0	19	3	13	nt
CCOC(=O)C(NC(=O)c1ccc(F)cc1)(Nc1nnc(C)s1)C(F)(F)F (centres undefined)	1	0	-6	0	5	nt
Cc1cc(NC(=O)COC(=O)C2CC(=O)N(c3cccc(C)c3C)C2)no1 (centres undefined)	3	-2	-15	1	1	nt
COc1ccc(OC)c(NC(=O)NCc2ccc(F)cc2)c1	-1	-4	-8	-3	-4	nt
COCCOC(=O)c1c(C)oc2ccc(NS(=O)(=O)c3ccccc3)cc12	13	5.0*	-10	-4	-2	-6
Cc1cccc(/C=N/n2c(C3CCCCC3)n[nH]c2=S)c1	1	6.7*	0	-5	-2	-6
O=[N+]([O-])c1c(NCCCO)cc(SCc2ccco2)c2nonc12	9	1	19	25	1	nt
COc1ccc(OC)c(S(=O)(=O)N(C)CC(=O)Nc2ccc3c(c2)OCCO3)c1	3	0	-2	-1	6	nt
COc1ccc(C2=C(N)c3ccccc3C2=O)cc1	0	-2	1	-1	-2	nt
CCOC(=O)c1ccccc1NC(=O)c1cccs1	-3	7.4*	-5	-2	11	4
CC1CCCC(NC(=O)COC(=O)COc2ccc(C#N)cc2)C1C (centres undefined)	-2	-3	-3	-3	-10	nt
CC12CCC(=O)C=C1CCCC2=O (centres undefined)	nt	nt	nt	nt	16	nt
CCCCCCC(NC(=O)c1ccc(C)cc1)C(=O)O (centres undefined)	nt	nt	0	1	-6	nt

Assay outcomes (PubChem)
